Assay [1] can be described thus: qHTS assay to identify small molecule agonists of the TGF-beta/Smad signaling pathway (AID 1346859; active means well fitted activation curve with a large enough effect in the signal ratio in the repeat runs, not every such curve was filed as active; the % refers to the signal ratio; further: series mostly up to about 77 µM). A digest of the protocol: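 HEK 293T cells stably carrying a beta-lactamase reporter driven by the Smad binding element were seeded overnight, exposed to DMSO-dissolved compounds for 5 hr at 37 C, 5% CO2, then loaded with FRET substrate for 2 hr at room temperature.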
For orientation: Quantitative high-throughput screening tests each substance at several concentrations.

Assay [2] addresses Thyrotropin-releasing hormone receptor (Homo sapiens) (UniProt P34981). The assay is described as follows: qHTS assay to identify small molecule antagonists of the thyrotropin-releasing hormone receptor (TRHR) signaling pathway (AID 1346877; active means well fitted inhibition curve with a large enough effect in the repeat runs, not every such curve was filed as active; further: series mostly up to about 51 µM). Put shortly: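 Antagonism is measured as suppression of the calcium response to 1 nM TRH in TRHR-HEK293 cells that have been dye-loaded for 2 h at 37 °C after overnight plating. Each compound is tested at 15 concentrations in triplicate.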

Assay [3] has the same target. Briefly: qHTS assay to identify small molecule agonists of the thyrotropin-releasing hormone receptor (TRHR) signaling pathway (AID 1346891; calls by dose curve; further: series mostly up to about 58 µM). Put shortly: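 TRHR-expressing HEK293 cells were plated 18 h at 37 °C/5% CO2, loaded with calcium dye 2 h at 37 °C, then given compound in DMSO; fluorescence was read kinetically for 3 min at 1 s intervals.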
The nature of assay [4]: Human pregnane X receptor (PXR) small molecule agonists, qHTS cell viability counter screen (AID 1346977). Further: nearly all actives have a fitted effect of over 50% in size. A digest of the protocol:
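PXR-Luc HepG2 cells in medium with 5% charcoal-stripped FBS were pre-incubated 5hr, then exposed to compounds for 24hr at 37C. Viability was read in the same wells by CellTiter-Fluor fluorescence, reagent added after 23hr with a 1hr incubation.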

Assay [5] can be described thus: Caspase-3/7 induction in HepG2 cells by small molecules, qHTS assay (AID 1346978). Further: nearly all actives have a fitted effect of over 15% in size. A digest of the protocol: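 Wild-type HepG2 cells, 2,000/well, settled 5 hr at 37 C and 5% CO2, then compound-treated for 17 hr; caspase-3/7 activity read by luminescent Caspase-Glo 3/7 after 30 min at room temperature.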
The nature of assay [6]: Caspase-3/7 induction in CHO-K1 cells by small molecules, qHTS cell viability counter screen (AID 1346979). Further: nearly all actives have a fitted effect of over 35% in size. Put shortly:
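Wild-type CHO-K1 cells were seeded at 1,500 per well, rested 5hr at 37 C, then exposed to compounds in DMSO. After 16hr, CellTiter-Fluor reagent was added and fluorescence read 1hr later as the viability measure.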

The nature of assay [7]: Caspase-3/7 induction in CHO-K1 cells by small molecules, qHTS assay (AID 1346980). Further: nearly all actives have a fitted effect of over 15% in size. A digest of the protocol: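 Wild-type CHO-K1 cells exposed to compounds for 17hr at 37 C, 5% CO2. Caspase-3/7 activity then measured by Caspase-Glo 3/7 luminescence after 30min at room temperature.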
The nature of assay [8]: Caspase-3/7 induction in HepG2 cells by small molecules, qHTS cell viability counter screen (AID 1346981). Further: series mostly up to about 92 µM; nearly all actives have a fitted effect of over 30% in size. Put shortly: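 Cell viability is measured as a cytotoxicity counter screen alongside the Caspase-Glo 3/7 readout in identical wells. Wild-type HepG2 cells are treated with test compounds for 16 hr at 37 C before CellTiter-Fluor addition and a 1-hr incubation.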
The target in assay [9] is Nuclear receptor subfamily 1 group I member 2 (Homo sapiens) (UniProt O75469). Briefly: Human pregnane X receptor (PXR) small molecule agonists, qHTS assay (AID 1346982). Further: nearly all actives have a fitted effect of over 35% in size. Further: potency means the concentration at half of the fitted maximal effect. A digest of the protocol:
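Cells: HepG2 stably carrying PXR-Luc. Medium held 5% charcoal-stripped FBS. Compounds in DMSO added after 5 hr plating, incubated 24 hr, then luminescence quantified with ONE-Glo.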

The record followed here is PubChem BioAssay (Tox21).

A number with no mark means an inactive call. Records with an inconclusive call do not appear. Calls of active or inactive are those of the source. Unless noted, the call rests on the fitted dose curve; in most records, active means well fitted curve in the direction sought with a large enough effect in the repeat runs; inconclusive means weak or mixed curves; inactive means no such curve, though single readings can be large; an effect the other way counts as inactive or inconclusive.
On the % scale 0 is the no-effect control and ±100 the full control effect.

Chain of Nuclear receptor subfamily 1 group I member 2 (Homo sapiens) (O75469 whole entry, looked up): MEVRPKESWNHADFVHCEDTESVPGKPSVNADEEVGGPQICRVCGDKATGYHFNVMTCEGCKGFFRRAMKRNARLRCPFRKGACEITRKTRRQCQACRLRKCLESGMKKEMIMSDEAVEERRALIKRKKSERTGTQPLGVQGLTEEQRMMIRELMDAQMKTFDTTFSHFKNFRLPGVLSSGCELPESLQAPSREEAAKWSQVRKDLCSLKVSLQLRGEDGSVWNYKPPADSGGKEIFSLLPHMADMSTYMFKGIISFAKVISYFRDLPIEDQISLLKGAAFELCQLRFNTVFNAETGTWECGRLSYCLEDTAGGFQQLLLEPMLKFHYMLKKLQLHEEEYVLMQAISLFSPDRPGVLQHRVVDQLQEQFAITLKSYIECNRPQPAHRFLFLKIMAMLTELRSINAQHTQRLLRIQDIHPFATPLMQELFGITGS
Chain of Thyrotropin-releasing hormone receptor (Homo sapiens) (P34981 whole entry, looked up): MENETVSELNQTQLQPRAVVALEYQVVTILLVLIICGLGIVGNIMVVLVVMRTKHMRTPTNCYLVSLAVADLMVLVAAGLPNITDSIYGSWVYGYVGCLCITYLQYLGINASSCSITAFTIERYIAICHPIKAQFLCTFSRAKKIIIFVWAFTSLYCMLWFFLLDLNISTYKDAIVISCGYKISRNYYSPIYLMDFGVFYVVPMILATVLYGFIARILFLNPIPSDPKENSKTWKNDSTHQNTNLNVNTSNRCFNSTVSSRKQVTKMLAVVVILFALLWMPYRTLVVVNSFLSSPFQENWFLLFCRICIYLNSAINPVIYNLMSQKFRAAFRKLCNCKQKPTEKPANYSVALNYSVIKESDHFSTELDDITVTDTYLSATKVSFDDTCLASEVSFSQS

With `COc1cc(S(N)(=O)=O)cc(C(=O)O)c1OC`, the call in assay [1], in assay [2], in assay [4], in assay [5], in assay [7] and in assay [8] was inactive. The Potency result in assay [3], in assay [6] and in [9] was “inactive” each time.
On to `CCCCCCC(=O)c1ccccc1`, for which the call in [1], in assay [2], in assay [4], in [5], in [7] and in [8] was inactive. Besides, the Potency result in assay [3], in assay [6] and in assay [9] was “inactive” each time.
As for `COCCCOc1cc(C[C@@H](C[C@H](N)[C@@H](O)C[C@H](C(=O)NCC(C)(C)C(N)=O)C(C)C)C(C)C)ccc1OC`, the result in assay [1], in [2], in [4], in [5], in assay [7] and in [8] was inactive. Moreover, the Potency entry in assay [3], in assay [6] and in [9] was “inactive” each time.
Consider `C=CCn1cc[n+](C)c1`, for which the result in [1], in assay [2], in [4], in assay [5], in [7] and in [8] was inactive. Besides, the Potency entry in [3], in assay [6] and in [9] was “inactive” each time.
For `COC(C)(C)CC(C)=O`, the outcome in [1], in assay [2], in assay [4], in assay [5], in [7] and in assay [8] was inactive. In addition, the Potency result in [3], in assay [6] and in [9] was “inactive” each time.
In the case of `CCCCNCC`, the call in [1], in assay [2], in assay [4], in [5], in assay [7] and in assay [8] was inactive. Moreover, the Potency result in [3], in assay [6] and in assay [9] was “inactive” throughout.
As to `CCCCS`, the molecule was called inactive in assay [1], in assay [2], in [4], in [5], in assay [7] and in [8]. The Potency result in assay [3], in [6] and in assay [9] was “inactive” throughout.
`N=C(N)N`: the result in assay [1], in assay [2], in assay [4], in [5], in [7] and in [8] was inactive. Further, the Potency entry in [3], in assay [6] and in assay [9] was “inactive” in each case.
Regarding `Cc1ccc2cccnc2c1`, the call in [1], in assay [2], in assay [4], in assay [5], in [7] and in [8] was inactive. Further, the Potency entry in assay [3], in assay [6] and in assay [9] was “inactive” in each case.
With `CCCc1ccc(O)c(OC)c1`, the molecule was called inactive in assay [1], in assay [2], in assay [4], in [5], in [7] and in assay [8]. For the same molecule, the Potency entry in assay [3], in [6] and in [9] was “inactive” throughout.
With `Cc1ccc(OC(=O)CC(C)C)cc1`, the molecule was classed as inactive in assay [1], in assay [2], in assay [4], in [5], in assay [7] and in [8]. The Potency result in assay [3], in [6] and in [9] was “inactive” in each case.
Turning to `C=CCON/C(CCC)=C1\C(=O)CC(C)(C)C(C(=O)OC)=C1O`, the molecule was called inactive in assay [1], in assay [2], in assay [4], in assay [5], in assay [7] and in assay [8]. Moreover, the Potency entry in assay [3], in assay [6] and in assay [9] was “inactive” throughout.
On to `CCCCCCCCCCCC(C)=O`, for which the result in assay [1], in assay [2], in [4], in [5], in assay [7] and in [8] was inactive. Also, the Potency entry in assay [3], in assay [6] and in assay [9] was “inactive” in each case.
Consider `CCCCCCCCS(=O)(=O)O`, for which the molecule was called inactive in [1], in assay [2], in assay [4], in assay [5], in [7] and in assay [8]. Moreover, the Potency result in assay [3], in assay [6] and in assay [9] was “inactive” in each case.
For the molecule `CC(O)C(CO)C(C)O` (centres undefined), the outcome in assay [1], in assay [2], in [4], in [5], in assay [7] and in assay [8] was inactive. For the same molecule, the Potency entry in [3], in assay [6] and in assay [9] was “inactive” in each case.
Turning to `COc1ccccc1N1CCN(CC(O)COc2cc(OC)c(OC)c(OC)c2)CC1` (centres undefined), the call in assay [1], in assay [2], in assay [4], in assay [5], in [7] and in assay [8] was inactive. For the same molecule, the Potency result in [3], in assay [6] and in assay [9] was “inactive” throughout.
`CCCCN1C(=O)c2ccccc2C1=O`: the outcome in [1], in [2], in assay [4], in assay [5], in assay [7] and in [8] was inactive. For the same molecule, the Potency entry in assay [3], in assay [6] and in [9] was “inactive” throughout.
As to `CCO[Si](CC(C)C)(OCC)OCC`, the call in assay [1], in assay [2], in assay [4], in assay [5], in assay [7] and in assay [8] was inactive. The Potency entry in assay [3] and in assay [6] was “inactive” throughout. Also, the Potency in assay [9] is 9.69 µM (active).
`O=C(O)Cc1ccccc1Oc1ccc(Cl)cc1Cl`: the outcome in assay [1], in [2], in assay [4], in assay [5], in assay [7] and in assay [8] was inactive. For the same molecule, the Potency result in assay [3], in assay [6] and in assay [9] was “inactive” throughout.
Consider `CC(C)C(=O)Nc1cccc(C2CN3CCSC3=N2)c1` (centres undefined), for which the call in assay [1], in assay [2], in [4], in assay [5], in [7] and in assay [8] was inactive. Further, the Potency entry in assay [3], in assay [6] and in assay [9] was “inactive” in each case.
For the molecule `NC[C@H]1O[C@H](O[C@H]2[C@H](O)[C@@H](O[C@H]3O[C@H](CO)[C@@H](O)[C@H](N)[C@H]3O)[C@H](N)C[C@@H]2N)[C@H](N)[C@@H](O)[C@@H]1O`, the activation in [1] was 3.2% [at 15.8 µM]; in assay [3], -0.0664% [at 11.8 µM]; in [9], -6.93% [at 19 µM]. In assay [2], the activity, negative = inhibition is -3.11% [at 10.5 µM]. The values for the activity change, negative = cytotoxicity in assay [4], in assay [6] and in assay [8] were 11% [at 19 µM], 1.7% [at 19 µM] and 0.336% [at 19 µM], respectively. In assay [5], the caspase activation was -1.91% [at 19 µM]. In addition, the caspase-3/7 activation in assay [7] was -0.57% [at 19 µM].
As to `C=CCN(CC=C)CC=C`, the result in assay [1], in assay [2], in [4], in assay [5], in assay [7] and in [8] was inactive. Further, the Potency entry in [3], in assay [6] and in assay [9] was “inactive” in each case.
Take `O=C1CC2(CCCC2)CC(=O)N1CCNCC1COc2ccccc2O1` (centres undefined): the outcome in assay [1], in [2], in [4], in assay [5], in [7] and in [8] was inactive. Besides, the Potency result in assay [3] and in assay [6] was “inactive” each time. Moreover, in assay [9], the Potency is 13.3 µM (active).
In the case of `CC(=O)Oc1ccc(C(C)=O)cc1`, the outcome in assay [1], in assay [2], in [4], in [5], in assay [7] and in assay [8] was inactive. Also, the Potency result in [3], in assay [6] and in assay [9] was “inactive” in each case.
As for `CCOC(=O)CN1CCCC1=O`, the molecule was classed as inactive in [1], in assay [2], in assay [4], in assay [5], in assay [7] and in assay [8]. Besides, the Potency result in [3], in [6] and in [9] was “inactive” throughout.
As to `CC/C=C\CCOC(=O)c1ccccc1`, the molecule was classed as inactive in [1], in assay [2], in assay [4], in [5], in [7] and in assay [8]. Moreover, the Potency result in assay [3], in assay [6] and in assay [9] was “inactive” each time.
